In the library only some 3.4% were active in any assay of this set; here they are far more common.
FBW7 activator = human FBW7 E3 ligase activation, primary screen; AlphaScreen FBW7–phospho-cyclin E peptide binding, activator screen; hit rate 0.13% among 650,000; normalized activity (activation), % at 26.1 µM; in the data active means normalized activity above about 1.9%;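 further: purified mutant Fbw7 with reduced substrate affinity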
MITF inh = inhibitors of human MITF | O75030 | AlphaScreen MITF homodimerization, bead proximity signal | inhibition, % at 2.6 µM | hit rate 0.91% among 650,000 | AID 1259374; in the data active means inhibition above about 50%;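 further: 0% = vehicle wells with protein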
TEAD-YAP inh = TEAD-YAP interaction inhibition | HEK-TIYL cells, TEAD-Gal4/YAP UAS-luciferase luminescence | inhibition, % at 9.12 µM | hit rate 1.4% among 640,000 | AID 1259422; in the data active means inhibition above about 32%;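 further: 0% = median of test compound wells and 100% = reference inhibitor wells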
GPR151 ag = activators of human GPR151. Q8TDV0. hit rate 1% among 650,000. activation, % at 11.2 µM. PathHunter beta-arrestin GPR151 cells, luminescence; in the data active means activation above about 4.9%;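 further: 0% = median of compound wells and 100% = cells with positive control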
Target sequence (Q8TDV0 whole entry, looked up): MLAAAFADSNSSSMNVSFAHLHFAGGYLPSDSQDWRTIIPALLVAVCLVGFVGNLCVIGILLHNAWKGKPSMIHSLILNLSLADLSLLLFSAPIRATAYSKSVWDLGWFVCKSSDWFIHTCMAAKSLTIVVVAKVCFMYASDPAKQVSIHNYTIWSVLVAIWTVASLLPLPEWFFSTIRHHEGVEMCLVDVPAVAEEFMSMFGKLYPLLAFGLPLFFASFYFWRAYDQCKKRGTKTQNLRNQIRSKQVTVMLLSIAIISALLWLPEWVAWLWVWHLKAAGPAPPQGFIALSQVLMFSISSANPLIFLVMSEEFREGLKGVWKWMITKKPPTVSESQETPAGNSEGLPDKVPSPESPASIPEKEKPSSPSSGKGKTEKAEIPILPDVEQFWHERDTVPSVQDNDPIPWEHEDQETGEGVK
GPR151 confirm = human GPR151 activation, confirmation screen; shares compounds with GPR151 ag; 6,700 tested, under 10 active; GPR151 PathHunter beta-arrestin cells, luminescence, 90 min; % of EA-reagent control over plate median; activation, % at 11.2 µM; AID 1508609;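 active means mean percent activation across replicates above the confirmation screen cutoff of 4.91%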
GPR119 counter = GPR119 activation, counter-screen for GPR151 activators. shares compounds with GPR151 ag. GPR119 PathHunter beta-arrestin cells, luminescence, 90 min; 0 = compound-well median, 100 = enzyme-acceptor control. activation, % at 11.2 µM. hit rate 0.3% among 6,700. AID 1508611;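 active means mean percent activation in the counterscreen above 29.09%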;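 further: counterscreen on off-target GPR119 to flag nonselective hits from the GPR151 activator screen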
* hit, by the source's call; nt = no result given.

SMILES | FBW7 activator | MITF inh | TEAD-YAP inh | GPR151 ag | GPR151 confirm | GPR119 counter
COc1ccc2c(CNC3CCCC(C)C3C)c(C(=O)O)n(Cc3ccc(C)cc3)c2c1 (stereo not given) | 0 | 10 | 11 | 4.9* | 0 | 0
O=C(Nc1ccc(N2CCOCC2)cc1)c1ccnc(Nc2ccc(N3CCOCC3)cc2)c1 | 0 | 9 | -4 | 0 | nt | nt
CCOC(=O)c1sc2ncn(Cc3ccc(Cl)cc3)c(=O)c2c1C | 0 | 9 | 8 | 1 | nt | nt
Cc1ccc(S(=O)(=O)N2CC(O)CC2C(=O)O)cc1C (stereo not given) | 0 | 3 | 2 | 2 | nt | nt
COc1ccc(C(=O)Nc2nnc(C(C)(C)C)s2)cc1[N+](=O)[O-] | 0 | -6 | -13 | 7.3* | -2 | -18
c1cc2c(cc1CN1CCCCC1)OCO2 | 0 | 1 | 0 | 1 | nt | nt
O=C(CN1CCN(c2ccccc2F)CC1)Nc1ccccc1Br | 0 | -1 | 8 | 1 | nt | nt
O=C1c2ccccc2C(=O)N1c1ccc(OCc2ccccc2)cc1 | 1 | 12 | -9 | 0 | nt | nt
O=C(C1CCN(c2nc3ccccc3n3cccc23)CC1)N1CCc2ccccc21 | 0 | -2 | 5 | 1 | nt | nt
CC(=O)Oc1ccc(/C=C2\N=C(c3cccc(C)c3)OC2=O)cc1OC(C)=O | 0 | 0 | 2 | 7.6* | 2 | 1
O=[N+]([O-])c1c(Oc2ccc(Cl)cc2)ccc2nsnc12 | 0 | 12 | -5 | 5.3* | 0 | -7
COC(=O)COc1ccc(S(=O)(=O)Nc2ccc(NC(C)=O)cc2)cc1C | 0 | 6 | 2 | 6.2* | 1 | -10
O=C(N/N=C/c1cccc(O)c1)c1ccc(Br)o1 | 0 | -1 | -25 | 8.3* | -4 | -31
CCOCCCNCc1ccccc1OCc1ccccc1 | 0 | -13 | 0 | 13* | -1 | -6
COC(=O)C1=C(N)N(c2ccccc2C(F)(F)F)C2=C(C(=O)CCC2)C1c1ccc(OC)cc1 (stereo not given) | 0 | -3 | -14 | 0 | nt | nt
Cc1cc(S(=O)(=O)N2CCN(C)CC2)c(C)cc1Cl | 0 | -6 | -2 | 5.3* | 0 | -12
O=C(O)CCC(=O)N(c1ccccc1)c1ccccc1 | 0 | -5 | 0 | 0 | nt | nt
COc1ccc(CCNC(=O)COC(=O)c2nsc(Cl)c2Cl)cc1OC | 0 | 16 | -3 | 0 | nt | nt
O=C(NNC(=O)c1ccc([N+](=O)[O-])cc1)NC1(C(F)(F)F)Oc2ccccc2O1 | 0 | 15 | -9 | -1 | nt | nt
CCn1cnc2sc(C(=O)Nc3c(C)csc3C(=O)OC)c(C)c2c1=O | 0 | 5 | -11 | 0 | nt | nt
Cc1ccc(C)c(/C=N/Nc2nc(C)cc(=O)[nH]2)c1 | 0 | 6 | -4 | 0 | nt | nt
COc1ccc(CCn2c(SCC(=O)c3ccc(F)cc3)nc3ccccc3c2=O)cc1OC | 0 | 1 | -1 | 5.4* | 1 | 9
CC1CN(C(=O)c2ccccc2C(F)(F)F)CC(C)O1 (stereo not given) | 0 | -9 | 3 | 8.0* | 1 | 2
CCOC(=O)C1(Cc2ccccc2)NC(c2cccs2)C2C(=O)N(CC)C(=O)C21 (stereo not given) | 0 | 14 | 0 | 0 | nt | nt
CC(C)(C)c1ccc(C(=O)NCC(=O)NN)cc1 | 1 | 1 | 8 | 0 | nt | nt
SMILES | FBW7 activator | MITF inh | TEAD-YAP inh | GPR151 ag | GPR151 confirm | GPR119 counter
COC(=O)c1c(C)oc2ccc(NS(=O)(=O)c3ccc(C(C)(C)C)cc3)cc12 | 0 | 8 | 29 | 0 | nt | nt
CCN1/C(=C/c2ccc3ccccc3[n+]2CC)Sc2cc(NC(C)=O)ccc21 | 0 | -7 | 4 | 0 | nt | nt
Cc1cc(O)ccc1NC(=O)c1ccccc1 | 0 | -8 | 3 | -1 | nt | nt
COc1ccc(Cc2n[nH]c(=O)c3ccccc23)cc1OC | 0 | -4 | -10 | 5.3* | 1 | -5
O=[N+]([O-])c1ccc(CSC2=NCCN2S(=O)(=O)c2ccccc2)cc1 | 1 | 24 | 1 | 5.1* | 1 | -1
FC1(F)C(F)(F)C(F)(F)C2(F)C(F)(F)C(F)(F)C(F)(F)C(F)(F)C2(F)C1(F)F (stereo not given) | 0 | 1 | 3 | 5.1* | 0 | -6
CCOc1ccc(NC(=O)C2CCN(c3nc4ccc(OCC)cc4s3)CC2)cc1 | 0 | -3 | 12 | 1 | nt | nt
CCOc1ccc(N(CC)C(=O)C(=O)Nc2ccc3nc4n(c(=O)c3c2)CCCCC4)cc1 | 1 | 12 | 8 | 11* | 1 | 5
O=[N+]([O-])c1ccc(/C=N/NC2=Nc3cccc4cccc2c34)cc1 | 0 | 4 | -27 | 6.3* | 0 | 3
COc1cc2nc(CC(C)C)n(NC(=O)c3c(F)cccc3F)c(=O)c2cc1OC | 0 | 1 | 5 | 2 | nt | nt
C/C=C(\C)C(=O)N1CCc2c(cnc(C)c2CNS(=O)(=O)c2ccsc2)C1 | 0 | -97 | 10 | 0 | nt | nt
CCCCC(c1nnnn1Cc1ccco1)N1CCN(C(=O)c2ccco2)CC1 (stereo not given) | 0 | 4 | 0 | 20* | 0 | 4
O=C(CN1CCCC1)Nc1ccccc1 | 1 | 11 | -14 | 4 | nt | nt
CCNS(=O)(=O)c1ccc(Cl)c(OC)c1 | 0 | -5 | -6 | 8.0* | 0 | 0
COCCNC(=O)c1ccc(OC)cc1 | 1 | -1 | -2 | 4.9* | 2 | 1
CC1CCN(c2ccc(C(=O)N3CCOCC3)cc2[N+](=O)[O-])CC1 | 0 | -5 | -14 | 5.2* | -1 | -18
COc1cccc(NC(=S)NC(=O)/C=C/c2ccco2)c1 | 0 | 13 | -1 | 1 | nt | nt
CC(=O)c1cccc(-c2cccc(C(=O)Nc3ccc(Oc4ccccc4)cc3)n2)c1 | 0 | -10 | 14 | 2 | nt | nt
COCCCNC(=S)N1CCCC(c2nc3ccc(C)cc3[nH]2)C1 (stereo not given) | 0 | -10 | -22 | 5.2* | 0 | -2
Cc1c(NC(=O)c2ccc(OCc3c(F)cccc3Cl)cc2)c(=O)n(-c2ccccc2)n1C | 0 | 4 | 5 | 8.3* | 2 | -2
Cc1ccc(NC(=O)CN(c2ccc3c(c2)OCO3)S(C)(=O)=O)cc1Cl | 0 | 9 | -7 | 5.1* | 0 | 11
CS(=O)(=O)N(CC(=O)NC1CC1)c1ccc(F)c(Cl)c1 | 0 | -5 | 1 | 5.6* | 1 | 16
O=C(CSc1nc2ccc(Nc3nc(N4CCOCC4)nc(N4CCOCC4)n3)cc2s1)NC1CC1 | 0 | -1 | 0 | 9.3* | 1 | 12
O=S(=O)(c1ccc2c(c1)OCCO2)N1CCCC(N2CCOCC2)C1 (stereo not given) | 0 | 2 | -8 | 1 | nt | nt
Cc1cc(CN(C)C(=O)CC2(c3ccccc3C)CC(=O)N(Cc3cccnc3)C2=O)n[nH]1 (stereo not given) | 0 | -5 | -9 | 1 | nt | nt

Assay outcomes as filed in PubChem BioAssay.
